NadD inh: blocks S. aureus nicotinate mononucleotide adenylyltransferase; purified NadD enzyme, colorimetric absorbance read-out; inhibition, % at 20 µM; hit rate 0.78% among 360,000; in the data active means inhibition above about 26%
rCAG RNA binder: r(CAG) repeat RNA binding | TO-PRO-1 dye displacement fluorescence | inhibition, % at 3 µM | hit rate 1.3% among 370,000 | AID 651821;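 active means inhibition above the plate cutoff, the mean of all test compounds on that plate plus 3 SD, cut at about 35% in these data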;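 further: higher means more dye released from RNA so lower well fluorescence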
DAGLB inh: blocks human DAGLB lipase activity; inhibition, % at 5.17 µM; hit rate 0.059% among 340,000; HEK293T DAGLB membrane lysate, EnzChek fluorogenic substrate; AID 504411; in the data active means inhibition above about 34%
MsrA inh: inhibitors of bovine MsrA. purified bovine MsrA, absorbance read-out. inhibition, % at 15.5 µM. hit rate 0.75% among 360,000
bovine MsrA act: bovine methionine sulfoxide reductase A activation | purified bovine MsrA, absorbance read-out | activation, % at 10.6 µM | hit rate 0.3% among 360,000 | AID 602163; in the data active means activation above about 7.5%
DSG3 Ab inh: blocks pemphigus antibody binding to human desmoglein-3. DSG3-coupled beads, scFv-anti-DSG3-GFP binding, flow cytometry; active compounds read low. binding (percent of control), % at 10 µM. hit rate 0.48% among 310,000;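 active means binding more than 3 SD below its plate's average and above zero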;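 further: hits lower antibody fragment binding to DSG3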
Target sequence (P32926 whole entry, looked up, the tested form may be a part): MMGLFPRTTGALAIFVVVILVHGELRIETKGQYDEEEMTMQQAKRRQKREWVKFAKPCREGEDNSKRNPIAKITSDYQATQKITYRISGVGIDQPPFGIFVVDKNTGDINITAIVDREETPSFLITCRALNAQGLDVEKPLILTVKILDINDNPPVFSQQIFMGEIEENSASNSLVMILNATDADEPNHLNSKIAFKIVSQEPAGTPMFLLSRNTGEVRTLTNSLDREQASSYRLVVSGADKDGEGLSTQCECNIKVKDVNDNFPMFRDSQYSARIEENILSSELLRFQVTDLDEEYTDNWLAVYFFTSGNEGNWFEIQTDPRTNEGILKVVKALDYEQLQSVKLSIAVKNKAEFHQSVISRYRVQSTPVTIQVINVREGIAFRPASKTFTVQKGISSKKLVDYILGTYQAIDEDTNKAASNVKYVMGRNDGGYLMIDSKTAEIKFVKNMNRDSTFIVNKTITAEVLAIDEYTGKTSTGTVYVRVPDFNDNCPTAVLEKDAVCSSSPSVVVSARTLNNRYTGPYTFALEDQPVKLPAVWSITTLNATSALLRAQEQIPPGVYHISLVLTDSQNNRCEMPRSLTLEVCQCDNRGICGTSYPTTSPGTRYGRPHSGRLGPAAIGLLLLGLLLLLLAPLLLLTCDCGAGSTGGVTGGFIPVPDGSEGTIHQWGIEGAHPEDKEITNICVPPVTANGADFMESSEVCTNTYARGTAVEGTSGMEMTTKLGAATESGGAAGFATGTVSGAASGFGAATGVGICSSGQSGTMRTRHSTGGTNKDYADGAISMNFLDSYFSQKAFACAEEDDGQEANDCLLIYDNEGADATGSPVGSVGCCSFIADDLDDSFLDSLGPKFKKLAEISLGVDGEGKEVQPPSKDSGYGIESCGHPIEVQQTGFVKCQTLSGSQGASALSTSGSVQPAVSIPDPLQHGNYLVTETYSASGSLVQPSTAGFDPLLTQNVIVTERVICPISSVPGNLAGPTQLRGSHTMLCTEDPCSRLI
MsrA inh confirm: bovine MsrA inhibition, confirmed | inhibition, % at 15.5 µM | shares compounds with MsrA inh | hit rate 41% among 2,300 | purified bovine MsrA, absorbance read-out | AID 651822;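 further: coupled to thioredoxin reductase with NADPH and selenocystamine and DMSO as substrate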
Large screens that a line does not name were inactive (follow-up assays come after a bar, where shown). The list is not random: actives were taken first. Their share in the collection is about 3.2%. Unless noted, no stated cut-off is given here; in the data, active means inhibition above about 4.5%; inactive means the rest.

COc1cccc(/C=C2\SC(N3CCC(C)CC3)=NC2=O)c1OC	MsrA inh 5.9 | MsrA inh confirm inactive
O=C1CS/C(=N/N=C/c2ccccc2OS(=O)(=O)c2ccccc2)N1	none
COC(=O)[C@H]1C[C@@]2(c3ccccc3)c3ccccc3N[C@H]2N1	none (no result: NadD inh, DAGLB inh, MsrA inh, bovine MsrA act, DSG3 Ab inh)
Cc1cc(=O)oc2cc(OCC(=O)OCC(=O)Nc3ccc4ccccc4c3)ccc12	none
Cc1nnc(Nc2ccccn2)c2ccccc12	MsrA inh 5.5 | MsrA inh confirm inactive
CS(=O)(=O)Nc1ccc(C2=NN(C(=O)c3ccccc3)C(c3cccs3)C2)cc1 (stereo unspecified)	MsrA inh 4.8 | MsrA inh confirm inactive
Cc1cc(=O)[nH]c2c(C)cc(S(=O)(=O)Nc3ccc(O)cc3)cc12	MsrA inh 9.2 | MsrA inh confirm 4.7
Cc1cc(O)c(C(C)C)cc1N=Nc1ccccc1C(=O)O	none
Cc1ccc2[nH]c3c(c2c1)CCN(C)C3	none
N/C(=N\N=C\c1ccc2c(c1)OCO2)c1nonc1N	MsrA inh 7.3 | MsrA inh confirm inactive
Cc1cc(N)ccc1-n1c(C)ccc1C	none (no result: DSG3 Ab inh)
CC(C)(C)OC(=O)N/N=C\C=C\c1ccc2c(c1)OCO2	MsrA inh 5.1 | MsrA inh confirm inactive
CNC(=S)N1N=C(c2ccc(Br)cc2)CC1c1ccc(OC)cc1 (stereo unspecified)	MsrA inh 5.7 | MsrA inh confirm inactive
CCS(=O)(=O)Nc1ccc2c(c1)C(=O)N(C)[C@@H]1CC[C@H](CC(=O)OC)O[C@H]1CO2	none (no result: NadD inh, DAGLB inh, MsrA inh, bovine MsrA act, DSG3 Ab inh)
CCCCn1cnc2c(Sc3c([N+](=O)[O-])ncn3C)nc(N)nc21	MsrA inh 5.2 | MsrA inh confirm inactive
CC(COc1ccc(C#N)cc1)CN1CCC(C(O)(c2ccccc2)c2ccccc2)CC1 (stereo unspecified)	none (no result: NadD inh, DAGLB inh, MsrA inh, bovine MsrA act, DSG3 Ab inh)
CCOC(=O)C(/C=C(\C#N)C(=O)OCC)=C(/N)N1CCN(c2ccccc2)CC1	MsrA inh 6.8 | MsrA inh confirm 5.3
Cc1cc[n+](-c2[nH]c(=O)sc2/C=N/N=C(\[O-])c2ccncc2)cc1C	none
CCCNC(=S)NNC(=O)c1cc(-c2cccnc2)nc2ccccc12	none
CCCc1n[nH]c2c1/C(=N\OCC)CC(C)(C)C2	MsrA inh 4.8 | MsrA inh confirm inactive
O=C1NCCN1C(=O)c1cccc(Cl)c1	MsrA inh 11.6 | MsrA inh confirm 9.9
Cc1ccc(S(=O)(=O)c2ccc([N+](=O)[O-])o2)cc1	none (no result: DSG3 Ab inh)
O=C(CSc1nnc(-c2ccccc2F)n1Cc1ccco1)Nc1ccccc1-c1ccccc1	none (no result: NadD inh, DAGLB inh, MsrA inh, bovine MsrA act, DSG3 Ab inh)
COc1cc2cc(C(=O)N/N=C/c3ccc(F)cc3)[nH]c2cc1OC	MsrA inh 4.8 | MsrA inh confirm 6.0
COc1ccc(/C=C2\SC(N)=NC2=O)cc1	MsrA inh 4.8 | MsrA inh confirm 5.0
COc1ccc(/C=C(/C#N)C(=O)Nc2ccc(C)cc2C)cc1C(=O)O	MsrA inh 7.0 | MsrA inh confirm 6.1
O=C(O)c1ccc2c(=O)n3c(nc2c1)/C(=C/c1cccc(O)c1)CC3	MsrA inh 5.0 | MsrA inh confirm inactive
CCC(=O)c1ccc(/C=C/c2nc3ccccc3n2C)o1	MsrA inh 5.2 | MsrA inh confirm inactive
COCc1c(C(=O)NCCc2ccc(OC(F)F)cc2)oc2ccccc12	none
Fc1cccc(CNC(=S)OC2CCC23CCC(c2ccccc2)CC3)c1 (stereo unspecified)	none (no result: NadD inh, DAGLB inh, MsrA inh, bovine MsrA act, DSG3 Ab inh)
COc1ccc(C=C2CS(=O)(=O)CC(=Cc3ccc(OC)cc3)C2=O)cc1	none
COc1ccc(/C=C(\C#N)c2n[nH]c(Cn3cncn3)n2)cc1	MsrA inh 5.7 (no result: DAGLB inh, DSG3 Ab inh) | MsrA inh confirm 5.2
CCOc1ccc(NC(=O)CN(C)C(=O)c2ccc(-c3ccc(C(C)=O)cc3)o2)cc1OCC	MsrA inh 4.9 | MsrA inh confirm inactive
Cc1cc(-c2nc3ccccc3s2)ccc1N	MsrA inh 4.7 | MsrA inh confirm inactive
N#Cc1ccc(CSc2nc3sc4c(c3c(=O)n2-c2ccc(Br)cc2)CCCC4)cc1	none (no result: NadD inh, DAGLB inh, MsrA inh, bovine MsrA act, DSG3 Ab inh)
C=CCN1C(=O)[C@@H](CC(=O)NCCC(C)C)[C@]2(C(=O)OCC)CCCCC/C=C/12	none (no result: NadD inh, DAGLB inh, MsrA inh, bovine MsrA act, DSG3 Ab inh)
S=C1NC2(CCCCC2)Cc2ccccc21	none
CC1(C)CC(=O)C(C=Nc2ccc3[nH]ncc3c2)=C(O)C1	MsrA inh 5.6 | MsrA inh confirm 4.8
CC1=C2NC(N)=[N+](CC3CC3)C(Cc3ccccc3)[C@@H]2n2c(=O)n(-c3ccccc3)c(=O)n2C1 (stereo partly specified)	none (no result: NadD inh, DAGLB inh, MsrA inh, bovine MsrA act, DSG3 Ab inh)
CC[C@H](C)[C@H](NC(=O)OCc1ccccc1)C(=O)OCC(=O)N1CCN(c2ccc(OC)cc2)CC1	none
O=C(O)c1ccc(NC2=C(n3nnc4ccccc43)C(=O)c3ccccc3C2=O)cc1	MsrA inh 57.5 | MsrA inh confirm 52.9
O=C(Nc1ccc2nc(-c3cccs3)[nH]c2c1)c1ccco1	MsrA inh 4.7 | MsrA inh confirm inactive
O=c1oc2ccccc2cc1-c1nc2ccccc2o1	MsrA inh 5.2 | MsrA inh confirm inactive
c1ccc(-n2nnnc2-n2nnc3ccccc32)cc1	MsrA inh 23 | MsrA inh confirm 22
O=C(NCc1cccnc1)c1ccc(-c2cc(Cl)ccc2Cl)o1	none
COc1ccc(C(=O)N2CCCC(C)(C(=O)NS(=O)(=O)C3CC3)C2)cc1 (stereo unspecified)	none (no result: DAGLB inh, DSG3 Ab inh)
Clc1ccc(-c2nc3ccc(Br)cn3c2Cc2ccccc2)cc1	none
CCCS(=O)(=O)NC(=O)C1(C)CCN(C(=O)c2ccccc2F)C1 (stereo unspecified)	none (no result: DAGLB inh, DSG3 Ab inh)
N#Cc1ccc(C=NN2CCCCCC2)cc1	none
CC(C)Cn1cnc2c(Sc3c([N+](=O)[O-])ncn3C)nc(N)nc21	MsrA inh 7.7 | MsrA inh confirm inactive
COc1cc(OC)c(OC)cc1/C=N/NC(=S)NCC1CCCO1 (stereo unspecified)	MsrA inh 5.9 (no result: DSG3 Ab inh) | MsrA inh confirm 4.9
COCCCNC(=O)C1CCN(S(=O)(=O)c2ccc3[nH]c(=O)oc3c2)CC1	none (no result: NadD inh, DAGLB inh, MsrA inh, bovine MsrA act, DSG3 Ab inh)
N#C/C(=N/Nc1ccc([N+](=O)[O-])cc1)C(=N)N1CCCCC1	none
CCN(CC)c1ccc(C=Nc2ccc(C)cc2)c(O)c1	MsrA inh 6.9 | MsrA inh confirm 6.3
CCc1cc2c(=O)c(-c3nc4ccccc4n3C)c(C(C)C)oc2c(CN2CCN(C)CC2)c1O	none
COc1cc(/C=C/c2nc3ccccc3c(=O)[nH]2)ccc1O	MsrA inh 7.0 | MsrA inh confirm inactive
Cn1c(/C=N/NC(=O)c2ccccc2Br)nc2ccccc21	MsrA inh 5.3 | MsrA inh confirm inactive
O=C(NCCc1c[nH]c2ccccc12)c1ccc2c(c1)ncn2C1CCCCC1	none (no result: NadD inh, DAGLB inh, MsrA inh, bovine MsrA act, DSG3 Ab inh)
COc1cc(C(=O)N/C(=C\c2cn(C)c3ccccc23)C(=O)NCCN2CCOCC2)cc(OC)c1OC	MsrA inh 5.3 (no result: DSG3 Ab inh) | MsrA inh confirm inactive
N#C/C(C(=O)N1CCOCC1)=C1\Nc2ccccc2S1	MsrA inh 7.9 | MsrA inh confirm 5.7

Screens deposited in PubChem by several laboratories.
